A selection: hits, their analogues and other compounds. The true share with any hit is near 2.4%.
D2 ag-1 – D2 dopamine receptor (human) agonism | AID 485358 | activation, % at 2 µM | 340,000 compounds, 0.53% hits | HEK293 T-REx D2 cells, calcium flux agonist mode | P14416;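 active = activation over 3 SD above normal in the single-dose calcium agonist read, cut at about 30% in these data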
Target sequence (P14416 whole entry, looked up): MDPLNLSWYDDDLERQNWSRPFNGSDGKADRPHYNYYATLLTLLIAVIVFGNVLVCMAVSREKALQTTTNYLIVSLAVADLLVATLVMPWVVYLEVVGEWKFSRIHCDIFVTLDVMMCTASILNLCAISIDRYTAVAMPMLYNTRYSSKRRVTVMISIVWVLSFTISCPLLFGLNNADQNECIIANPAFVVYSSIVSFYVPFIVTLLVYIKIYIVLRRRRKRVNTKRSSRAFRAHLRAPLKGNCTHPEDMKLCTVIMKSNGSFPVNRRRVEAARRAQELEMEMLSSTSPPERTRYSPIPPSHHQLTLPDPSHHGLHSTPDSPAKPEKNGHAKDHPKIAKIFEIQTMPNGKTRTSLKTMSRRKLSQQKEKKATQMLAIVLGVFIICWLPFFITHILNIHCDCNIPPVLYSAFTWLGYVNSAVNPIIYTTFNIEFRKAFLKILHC
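Agonism is scored from calcium flux in a force-coupled, inducible HEK293 cell line expressing D2, read kinetically for 180 s after compound addition against dopamine controls.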
D2 PAM-1 – positive allosteric modulators of human D2 dopamine receptor; P14416; HEK293 T-REx D2, calcium flux, EC20 dopamine potentiation; potentiation, % at 10 µM; 340,000 compounds, 0.34% hits; AID 485347;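 active = potentiation over 3 SD above the plate norm, cut at about 30% in these data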
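Primary screen. Calcium kinetics in induced HEK293 T-REx D2 cells: compound pre-addition 180 s, EC20 dopamine, 180 s more.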
D2 PAM-2 – potentiates the human D2 dopamine receptor allosterically; P14416; AID 624464; DiscoveRx D2 beta-arrestin cells, luminescence, 90 min; 100% = 57 uM dopamine signal; potentiation, % (concentration not given with the values); 360,000 compounds, 0.23% hits; in the data active = potentiation above about 50%; inconclusive = mostly about 30% to 49%
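PathHunter beta-arrestin assay in DiscoveRx D2 cells. Compounds were added with an EC20 of dopamine (50 nM final) for 90 min at 37 deg C. Luminescence was read 1 h after detection reagent, with 57 uM dopamine as the EC100 control.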
D2 antag – D2 dopamine receptor (human) antagonism; P14416; HEK293 TREx D2 cells, calcium flux, dopamine EC80; inhibition, % at 10 µM; 340,000 compounds, 2% hits; in the data active = inhibition above about 30%; inactive = below that, where a call was filed
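Calcium mobilization kinetics were recorded at 1 s intervals in tetracycline-induced HEK293 T-REx D2 cells, first for 180 s after compound addition and then 180 s after EC80 dopamine.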
D2 ag-2 – activates the human D2 dopamine receptor. AID 624465. activation, % (no concentration beside the values). P14416. 360,000 compounds, 0.084% hits. DiscoveRx PathHunter D2 beta-arrestin, luminescence, 90 min; 100% = 57 uM dopamine signal; in the data active = activation above about 40%; inconclusive = between about 15% and that limit
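Agonist mode: compounds alone added to overnight-plated D2 PathHunter cells for 90 min at 37 C, with 57 uM final dopamine (EC100) defining full response. Beta-arrestin recruitment detected by chemiluminescent reagent, read after 1 h at ambient temperature.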
D3 arrestin ag – D3 receptor agonism confirmed, beta-arrestin readout; 2,300 compounds, 4% hits; shares compounds with D2 ag-1; DiscoveRx D3 beta-arrestin cells, luminescence, 90 min; Potency, µM (doses to about 76.9 µM), hits mostly activators; also: nearly all actives have a fitted effect of over 70% in size
D2 ag-3 – activates human D2 dopamine receptor in D3 counterscreen. shares compounds with D2 ag-1. DiscoveRx PathHunter D2 beta-arrestin, luminescence, 90 min; response scale: percent relative to full dopamine signal. Potency, µM (series often up to 76.9 µM), actives largely listed as activators. 2,300 compounds, 5.9% hits. AID 720507; also: nearly all actives have a fitted effect of over 70% in size
Large screens that a line does not name were inactive (follow-up assays come after a bar, where shown). Unless noted, calls follow the shape of the dose curve; as a rule, active = well fitted activation curve with a large enough effect; inconclusive = small, poorly fitted or top-dose-only effect; inactive = flat fitted curve, though single readings scatter.

CC1(C)C=C(c2ccc(C=O)s2)CC(C)(C)N1C=O	none
N=c1c2ccccc2nc2n1CCCCCCCCCCC2	none (no result: D2 ag-1, D2 PAM-1, D2 antag)
CCC(CC)C(=O)Nc1ccc(C(=O)OCc2cc(=O)n3nc(C4CC4)sc3n2)cc1	none (no result: D2 PAM-2, D2 antag, D2 ag-2)
Cc1ccc(Nc2nc(N)nc(CN3CCN(c4ccccc4F)CC3)n2)cc1	D2 ag-1 75, D2 antag 78, D2 ag-2 inconclusive | D3 arrestin ag inactive | D2 ag-3 inconclusive
CC(C(=O)Nc1cccc([N+](=O)[O-])c1)N1CCN(C/C=C/c2ccccc2)CC1 (stereo not drawn)	D2 ag-1 72, D2 antag 47 | D3 arrestin ag inactive | D2 ag-3 inconclusive
C=CCc1ccc(OCCCNC2CCCC2)c(OC)c1	none (no result: D2 ag-1, D2 PAM-1, D2 antag)
CCN(CCCC(=O)c1ccc(F)cc1)CCc1ccccc1	D2 ag-1 83, D2 antag 102 | D3 arrestin ag inconclusive | D2 ag-3 inactive
Brc1ccc(Oc2nnnn2-c2ccccc2)cc1	D2 antag 44.7
CC1(C)O[C@@H]2[C@H](O1)[C@@H](CO)O[C@H]2n1cnc2c(=O)[nH]cnc21	none | D3 arrestin ag inactive | D2 ag-3 inactive
CN(Cc1ccccc1)C(=O)c1nc2ccccn2c1CNCCOc1cccnc1	D2 ag-1 41 | D3 arrestin ag inactive | D2 ag-3 inactive
CCCc1nnc(SCC(=O)N(CC)CC)n1CC1CCCO1 (stereo not drawn)	none
Cc1ccsc1-c1cc2nc(Nc3ccc(F)cc3)n(C)c(=O)c2s1	none (no result: D2 ag-1, D2 PAM-1, D2 antag)
O=S(=O)(NCC(c1cccnc1)N1CCN(Cc2ccccc2)CC1)c1ccccc1 (stereo not drawn)	D2 ag-1 61 | D3 arrestin ag inactive | D2 ag-3 inactive
COc1ccc(C(=O)CCN2CCN(c3ccccc3F)CC2)cc1	D2 antag 81.5 | D3 arrestin ag inactive | D2 ag-3 inactive
CCOC(=O)c1c(NC(=O)C(C)Sc2cccc[n+]2[O-])sc2c1CCN(Cc1ccccc1)C2 (stereo not drawn)	D2 ag-1 41.9 | D3 arrestin ag inactive | D2 ag-3 inactive
O=C(C1COc2ccccc2O1)N1CCN(c2ccc(C(F)(F)F)cn2)CC1 (stereo not drawn)	none (no result: D2 ag-1, D2 PAM-1, D2 antag)
CC(=O)N1c2ccc(S(=O)(=O)NCC3CCC(C(=O)NCCC(C)C)CC3)cc2CC1C (stereo not drawn)	none (no result: D2 ag-1, D2 PAM-2, D2 antag, D2 ag-2)
COc1cccc(COC(=O)C2CC(=O)N(Cc3ccccc3)C2)c1OC (stereo not drawn)	none (no result: D2 ag-1, D2 PAM-1, D2 antag)
COc1ccc(NC(=O)CSc2ccc3nnc(CCNC(=O)c4ccccc4)n3n2)cc1	none | D3 arrestin ag inactive | D2 ag-3 inactive
COc1ccc(OCCCC(=O)NNC(=O)CCN2CCN(c3ccccc3)CC2)cc1	D2 ag-1 82.8, D2 antag 70.9 | D3 arrestin ag inactive | D2 ag-3 inactive
N#CC1(NC(=O)CN2CCc3ccccc3C2)CCCC1	none | D3 arrestin ag inactive | D2 ag-3 inactive
CCc1nn(CC(=O)NCc2ccco2)c(=O)c2cc3c(OC)cccc3n12	none (no result: D2 PAM-2, D2 antag, D2 ag-2)
OC(C#CCN1CCCC1)(c1ccccc1)c1cccnc1 (stereo not drawn)	none
COC(=O)C1=C(C)Nc2nnnn2C1c1cccnc1 (stereo not drawn)	none (no result: D2 ag-1, D2 PAM-1, D2 antag)
CCOC(=O)c1cc2c(=O)n3ccccc3nc2n(C)c1=NC(=O)c1c(-c2ccccc2Cl)noc1C	none (no result: D2 PAM-2, D2 antag, D2 ag-2)
O=C(CN1CCN(c2ccccn2)CC1)Nc1cccc(S(=O)(=O)N2CCCC2)c1	D2 ag-1 60, D2 antag 60 | D3 arrestin ag inconclusive | D2 ag-3 28µM
CCC(=O)Nc1ccccc1-c1nc2ccccc2n(Cc2cccc(Br)c2)c1=O	none (no result: D2 PAM-2, D2 antag, D2 ag-2)
COc1ccc(CNC(=O)CCc2c(C)nc3c(c2C)c(=O)n(C)c(=O)n3C)cc1	none (no result: D2 PAM-2, D2 antag, D2 ag-2)
COCCNC(=O)CSc1cn(CC(=O)N2CCCCCC2)c2ccccc12	none (no result: D2 PAM-2, D2 antag, D2 ag-2)
COc1ccc(-c2sc3ccc(OC)cc3c2-c2ccc(OC)c(F)c2)cc1	none
COC(=O)C1=C(CCc2ccccc2)NC(=O)NC1c1ccc(Br)cc1 (stereo not drawn)	none
OCC[C@H]1C[C@H](O)[C@@H](O)[C@@]2(OCCCc3ccccc32)O1	none | D3 arrestin ag inactive | D2 ag-3 inactive
Cc1ccccc1C(=O)N1CCC(C(=O)N2CCN(Cc3ccc4c(c3)OCO4)CC2)CC1	none (no result: D2 ag-1, D2 PAM-1, D2 antag)
CN(C)CC(C)(C)CNC(=O)C1CCN(CCCc2ccccc2)CC1	D2 ag-1 48, D2 antag 31, D2 ag-2 inconclusive | D3 arrestin ag inactive | D2 ag-3 inactive
CCOC(=O)[C@@H]1[C@H]2COc3ccc(Br)cc3[C@@H]2N2C(=O)N(c3ccc(Br)cc3)C(=O)[C@]12C	D2 ag-1 32 | D3 arrestin ag inactive | D2 ag-3 inactive
CCOc1ccc(CN2CCN(S(=O)(=O)c3ccc(Cl)cc3)CC2)cc1	none (no result: D2 PAM-2, D2 antag, D2 ag-2)
COc1cccc(NC(=O)CC(C)S(=O)(=O)c2ccc3c(c2)NC(=O)CO3)c1 (stereo not drawn)	none (no result: D2 PAM-2, D2 antag, D2 ag-2)
COc1cc(OC)c(NC(=O)CC(c2cccs2)N2Cc3ccccc3C2=O)cc1Cl (stereo not drawn)	none (no result: D2 PAM-2, D2 antag, D2 ag-2)
O=C(c1nc2nc(-c3cccs3)cc(C(F)(F)F)n2n1)N1CCN(Cc2ccccc2)CC1	D2 ag-1 65 | D3 arrestin ag inactive | D2 ag-3 inactive
O=[N+]([O-])c1cc2ncccc2c2ncccc12	none (no result: D2 ag-1, D2 PAM-1, D2 antag)
COc1ccccc1C(=O)NC1CC2CCCC(C1)N2Cc1ccccc1 (stereo not drawn)	none (no result: D2 ag-1, D2 PAM-1, D2 antag)
Cc1cc(C)c(OCC(O)CN2CCN(c3ccccn3)CC2)c(C)c1 (stereo not drawn)	D2 ag-1 79, D2 PAM-2 inconclusive, D2 antag 78, D2 ag-2 48 | D3 arrestin ag 0.079µM | D2 ag-3 10µM
C/C(COc1ccccc1)=N\NC(=O)c1nnn(-c2nonc2N)c1CSc1ccccc1	none
O=C(c1ccc(S(=O)(=O)Nc2ccccc2Cl)cc1)N1CCCC1	none (no result: D2 ag-1, D2 PAM-1, D2 antag)
NS(=O)(=O)c1ccc(CCNC(=O)COC(=O)CCc2c[nH]c3ccccc23)cc1	none (no result: D2 ag-1, D2 PAM-1, D2 antag)
CCOC(=O)N1CCC(NCCNC(=O)c2ccccc2Cl)CC1	D2 antag 56 | D3 arrestin ag inactive | D2 ag-3 inactive
O=S(=O)(NCC(c1cccnc1)N1CCN(c2ccccc2)CC1)c1cccs1 (stereo not drawn)	none | D3 arrestin ag inactive | D2 ag-3 inactive

From PubChem
